Bioassay records deposited in PubChem by National Center for Advancing Translational Sciences (NCATS).
Most compounds without a hit are left out; they make up all but 19% or so of the library.
ELG1 DNA repair = qHTS screen for small molecules that inhibit ELG1-dependent DNA repair in human embryonic kidney (HEK293T) cells expressing luciferase-tagged ELG1; HEK293T ELG1-luciferase reporter, luminescence, 16 h; DNA damage induced by 5-fluorouridine; Potency, µM (doses to about 46.1 µM), for the others: at the highest dose activity change, negative = inhibition, most hits filed as inhibitors; actives 2.3% (n = 330,000); AID 504467, 2011; further: potency means the concentration at half of the fitted maximal effect; nearly all actives have a fitted effect of over 55% in size
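HEK293T cells expressing luciferase-tagged ELG1 (2,000/well) received 5-Fluorouridine plus compound or DMSO for 16 hr at 37 °C. Luciferase was read by ONE-Glo luminescence after 30 min at room temperature.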
TDP1 block = qHTS Assay for Inhibitors of Tyrosyl-DNA Phosphodiesterase (TDP1). actives 0.28% (n = 350,000). Tyrosyl-DNA phosphodiesterase 1 (Homo sapiens), Q9NUW8. Potency, µM (highest dose often 130 µM), inactives show at the top dose activity change, negative = inhibition, hits mostly inhibitors. recombinant TDP1, AlphaScreen DNA substrate cleavage; further: potency means the concentration at half of the fitted maximal effect; nearly all actives have a fitted effect of over 40% in size
Target sequence (Q9NUW8 whole entry, looked up): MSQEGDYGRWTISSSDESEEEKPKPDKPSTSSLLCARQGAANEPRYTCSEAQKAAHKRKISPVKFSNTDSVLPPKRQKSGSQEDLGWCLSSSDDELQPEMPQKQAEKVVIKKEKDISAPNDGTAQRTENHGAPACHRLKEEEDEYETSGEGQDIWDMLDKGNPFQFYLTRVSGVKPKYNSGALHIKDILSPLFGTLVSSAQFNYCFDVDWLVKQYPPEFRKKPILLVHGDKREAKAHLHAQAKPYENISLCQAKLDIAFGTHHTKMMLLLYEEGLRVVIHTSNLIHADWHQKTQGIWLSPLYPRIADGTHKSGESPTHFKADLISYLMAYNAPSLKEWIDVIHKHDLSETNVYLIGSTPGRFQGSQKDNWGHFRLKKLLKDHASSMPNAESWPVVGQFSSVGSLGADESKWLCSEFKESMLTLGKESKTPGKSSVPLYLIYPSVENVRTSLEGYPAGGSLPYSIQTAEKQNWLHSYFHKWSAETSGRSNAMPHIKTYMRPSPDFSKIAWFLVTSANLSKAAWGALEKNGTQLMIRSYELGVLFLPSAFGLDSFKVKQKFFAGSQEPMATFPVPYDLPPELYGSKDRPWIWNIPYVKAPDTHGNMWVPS
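E. coli-derived human Tdp1, 1 nM final. Cpd preinc 15 min RT; substrate 15 nM final, 5 min RT; AS bead mix 10 ug/ml final, 10 min RT. Signal loss = tyrosine-FITC cleavage. No-enzyme wells = max signal.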
DT40 TDP1 CPT = qHTS for Inhibitors of human tyrosyl-DNA phosphodiesterase 1 (TDP1): qHTS in cells in presence of CPT. actives 12% (n = 420,000). chicken DT40 Tdp1-/-;hTDP1 cells + 20 nM CPT, ATP luminescence, 48 h. Potency, µM (highest dose often 46.2 µM), for inactives: top-dose activity change, negative = growth inhibition, hits mostly inhibitors. AID 686979, 2013; further: potency means the concentration at half of the fitted maximal effect; nearly all actives have a fitted effect of over 55% in size
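Chicken DT40 Tdp1-/- cells stably complemented with human TDP1 were seeded at 400 cells/well in medium containing 20 nM camptothecin, exposed to pin-transferred compounds, and grown at 37 °C for at least 48 hr. Viability was read as ATP luminescence.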
Giardia killer = Small Molecules that selectively kill Giardia lamblia: qHTS | actives 0.15% (n = 340,000) | Giardia lamblia trophozoite viability | activity change, % at 7.66 µM, hits read low; in the data active means activity change below about -80%; inconclusive means between about -30% and that limit;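 further: parasites exposed to compound for two days anaerobically before the ATP read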
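Anaerobic 48 hrs incubation at 37 deg C of 100 trophozoites/well with test compounds; ATPLite 1-Step luminescence, 15-30 min RT, reports cellular ATP as viability.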
DT40 TDP1 no CPT = qHTS for Inhibitors of human tyrosyl-DNA phosphodiesterase 1 (TDP1): qHTS in cells in absence of CPT; Potency, µM (doses to about 46.2 µM), inactives show at the highest dose activity change, negative = growth inhibition, most hits filed as inhibitors; actives 15% (n = 420,000); AID 686978, 2013; DT40 Tdp1-/- hTDP1 cells, no CPT, ATP luminescence, 48 h; further: potency means the concentration at half of the fitted maximal effect; nearly all actives have a fitted effect of over 55% in size
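Chicken DT40 Tdp1-/- cells complemented with human TDP1, screened without camptothecin (DMSO vehicle only), 400 cells/well. Compounds pin-transferred, cells incubated at 37 °C for at least 48 hr. Growth read as ATP-dependent luminescence (CellTiter-Glo, 30 min at RT).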
IL1B secr inh = qHTS for Inhibitors of Inflammasome Signaling: IL-1-beta AlphaLISA Primary Screen; activity change, % at 57.5 µM; actives 4.7% (n = 360,000); AID 743279, 2014; THP-1 LPS/ATP IL-1B secretion, AlphaLISA, 16 h; hits give low values; in the data active means activity change below about -50%; inconclusive means mostly about -30% to -49%
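THP-1 cells pretreated 1 hr with compounds (up to 57.5 uM final), then stimulated with LPS (250 ng/mL final) plus ATP (1.25 mM final); secreted IL-1B measured by AlphaLISA after 16 hr, decreased signal indicating inhibition.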
The depositor's hits bear a star; ? = inconclusive; . = no result given; [ ] = dose if it differs, or a comment. Unless noted, the call rests on the fitted dose curve; in most records, active means well fitted curve in the direction sought with a large enough effect; inconclusive means small, poorly fitted or top-dose-only effect, or another doubt; inactive means no such curve, though single readings can be large; an effect the other way counts as inactive or inconclusive. On the % scale 0 is the no-effect control and ±100 the full control effect.

SMILES	ELG1 DNA repair	TDP1 block	DT40 TDP1 CPT	Giardia killer	DT40 TDP1 no CPT	IL1B secr inh
O=S(=O)(c1ccccc1C(F)(F)F)N1CCN(c2nc(-c3ccccc3)nc3ccccc23)CC1	.	0%	?	5	13µM*	.
O=C(CC(NCc1cccnc1)C(=O)O)Nc1ccc(F)cc1 (centres undefined)	.	.	-3%	.	7%	.
CN1CCC(OC(c2ccccc2)c2ccc(Cl)cc2)C1 (centres undefined)	.	.	?	5	21µM*	.
Cc1ccccc1-c1nc2cc(NC(=O)Cc3ccc(Cl)cc3)ccc2o1	.	-3%[12.3 µM]	?	.	21µM*	.
C=C1CCC[C@]2(C)C[C@H]3OC(=O)C(CNC(C)(CO)CO)[C@H]3CC12 (some centres undefined)	?	.	?	5	21µM*	-96*
COc1ccccc1N1CCN(c2ncnc3c2cnn3C)CC1	.	0%	?	.	18µM*	.
Cc1ccc(-n2c3c(cc(-c4nc(-c5ccc(Cl)cc5)cs4)c2=O)C(=O)CC(C)(C)C3)cc1C	.	8%	1%	.	-6%	.
CC1(C(=O)Nc2ccc(Cl)cc2)Cc2c(-c3cccc(C(N)=O)c3)ccnc2O1 (centres undefined)	.	.	3.7µM*	.	5.8µM*	0
Cc1ccc(OCC(=O)Nc2ccccc2N2CCCC2)c(C)c1	3%	2%	?	-5	29µM*	?
C=CCn1c(-c2ccc(S(=O)(=O)N3CCOCC3)cc2)csc1=Nc1ccccc1	0%	9%	6.5µM*	-2	6.5µM*	?
O=C(Nc1ccc(Br)cn1)c1cnn2c1NC(=C1CC1)C=C2C(F)F	.	.	1%	.	-19%	.
Cc1[nH]c(N=Nc2ccccc2)nc1N=Nc1ccccc1	?	12%	5.8µM*	-13	5.8µM*	98
COc1ccc(-n2c(=O)c3c(c4cc(OC)ccc4n3C)n(C)c2=O)cc1	.	6%	-2%	.	1%	.
COc1ccc(/C(C)=N/OC/C(O)=C(\C#N)c2nc3ccccc3[nH]2)c(OC)c1	11%	8%	-19%	-14	10%	-1
CN(C)CCCN(C(=O)c1ccc(S(=O)(=O)N(C)C2CCCCC2)cc1)c1nc2ccc(Br)cc2s1	26%	8%	?	-21	?	-83*
O=C1C=C(Nc2ccccc2)c2ccccc2C1=O	9.2µM*	1%	7.3µM*	-29	4.6µM*	11
COc1ccc(CNC(=O)CCCc2nnc3n(CCC(C)C)c(=O)c4sccc4n23)cc1	.	5%	18µM*	.	18µM*	.
CN(c1ccccc1)S(=O)(=O)c1ccc(NC(=O)c2ccccc2C(=O)O)cc1	.	.	?	-8	?	-4
Cc1cccc(C)c1NC(=S)N(CCN(C)C)C(C)c1ccccn1 (centres undefined)	0%	7%	0%	13	-17%	0
CC(NC(=O)c1ccccc1)C(=O)N/N=C/c1cccc([N+](=O)[O-])c1 (centres undefined)	?	2%	1%	6	-10%	-2
COc1cc(S(=O)(=O)n2nc(C)cc2C)c(OC)cc1Cl	-1%	-3%	4%	12	-1%	0
N#C/C(=C/c1ccccc1[N+](=O)[O-])c1nnc2n1CCCCC2	9%	3%	12%	-10	-2%	-2
CS(=O)(=O)Oc1ccc2c(c1)O/C(=C\c1cccc([N+](=O)[O-])c1)C2=O	18µM*	.	-4%	2	-12%	-5
CCC(=O)N1CCN(c2nc(-c3ccccc3)c3c(c2C#N)CCCC3)CC1	?	-2%	?	17	?	-10
CCCCn1cnc2c(SCc3ccc([N+](=O)[O-])cc3)nc(N)nc21	.	.	15µM*	2	?	0
SMILES	ELG1 DNA repair	TDP1 block	DT40 TDP1 CPT	Giardia killer	DT40 TDP1 no CPT	IL1B secr inh
O=c1nc2sc3ccccc3n2c(=O)n1-c1ccc(Cl)cc1	?	6%	?	-4	21µM*	-16
Cc1ccc(N(C(=O)Cn2nnc(-c3ccc(C)o3)n2)C(C(=O)NC2CCCC2)c2ccco2)cc1 (centres undefined)	-6%	5%	?	1	13µM*	6
COC(=O)c1cn(NC(=O)/C=C/c2cc(OC)ccc2OC)c(=O)c2ccccc12	-17%	0%	-3%	1	?	8
COc1ccc(-c2cc(C(=O)Nc3cccc(C(C)=O)c3)no2)cc1	?	2%	1%	-1	8%	10
CN(C(=O)c1ccoc1)c1ccc2ccccc2c1	-9%	4%	13µM*	6	?	12
Cc1onc(-c2ccccc2)c1-c1csc(N/N=C/c2ccccc2Cl)n1	-4%	4%	?	-16	?	-21
O=C(CCC1CCCN(C(=O)C2=CCCC2)C1)N1CCN(c2ccccn2)CC1 (centres undefined)	10%	6%	-21%	-20	23µM*	1
CC(C)(C)n1nnnc1C(c1cccs1)N(Cc1ccccc1)Cc1cccnc1 (centres undefined)	4%	2%	21µM*	-19	26µM*	-4
CC(=O)N(Cc1ccccc1)c1c(N)nc(N)[nH]c1=O	.	.	8%	-16	0%	-103*
Cc1onc(-c2ccccc2)c1C(=O)Nc1ccc2c(c1)OCCO2	-3%	2%	?	0	-24%	24
CCOC(=O)c1sc(NC(=O)CN2CCN(c3ccccc3)CC2)nc1C	?	3%	7%	22	?	3
O=C(NC1CCCCCC1)C1Cc2ccccc2CN1C(=O)c1ccco1 (centres undefined)	27%	2%	1%	?	?	-6
COc1ccc(CCN2CCC(CN3C(=S)NC[C@@H]3CC(C)C)CC2)cc1OC	.	.	9%	11	-3%	11
CC(NC(=O)CN1C(=O)NC2(CCCCCC2)C1=O)c1ccccc1 (centres undefined)	12%	-4%[56.1 µM]	-27%	15	-19%	-13
Cc1ccc(C(=O)Nc2ccc3ncccc3c2)cc1	?	.	-29%	-85*	?	?
